# According to article PMC4102417:
# System: murine 3T3 fibroblasts
# Assay: primary screen, percent viability or growth; higher = less effect of the substance
# Procedure: Similarly, for measuring the cytotoxicity concentration (CC50) for 3T3 fibroblast cells, cultures were incubated with drugs for 72 hours and developed using Alamar Blue (Alamar Biosciences Inc, Sacramento, CA) as previously described.
row,Compound,Mammalian (3T3) cell % growth at 10 uM [%]
1,CC(=O)Oc1ccc2c(c1)CCC1C2CCC2(C)C1CC(OC(C)=O)[C@@H]2OC(C)=O (some centres unmarked),60.7
2,C=CC(C)(O)CCC1C(=C)CC(O)C2C(C)(C)CCCC12C (centres unmarked),74
3,CSc1ccc2c(c1)C(N1CCN(C)CC1)Cc1ccccc1S2.O=C(O)/C=C\C(=O)O (centres unmarked),69.6
4,CC(=O)OC1c2c(ccc3ccc(=O)oc23)OC(C)(C)C1OC(=O)CC(C)C (centres unmarked),81.2
5,CC(=O)[C@H]1CC[C@H]2[C@@H]3CC[C@H]4C[C@@H](O)CC[C@]4(C)[C@H]3CC[C@]12C,100
6,CC(CC(O)C1OC1(C)C)C1CCC2(C)C3=CCC4C(C)(C)C(=O)CCC4(C)C3CCC12C (centres unmarked),100
7,O=C(CCCN1CCC2(CC1)C(=O)NCN2c1ccccc1)c1ccc(F)cc1,94.7
8,C#C[C@]1(O)CC[C@H]2[C@@H]3CCC4=Cc5oncc5C[C@]4(C)[C@H]3CC[C@@]21C,90.2
9,CC1CCC2(NC1)OC1CC3C4CCC5CC(O)CCC5(C)C4CCC3(C)C1C2C.Cl (centres unmarked),100
10,CCCCC1C(=O)N(c2ccccc2)N(c2ccc(O)cc2)C1=O (centres unmarked),72.8
11,CC1=CC(=O)c2ccccc2C1=O,0.5
12,CC1(C)C(=O)C2OC2C2(C)C1CC(O)C1(C)C2CCC2(C)C(c3ccoc3)OC(=O)C3OC321 (centres unmarked),77.3
13,C[C@@](Cc1ccc(O)c(O)c1)(NN)C(=O)O,17.7
14,Oc1ccc(Cl)c2cccnc12,49.7
15,CC[C@@]1([C@@H]2O[C@@H]([C@H]3O[C@@](O)(CO)[C@H](C)C[C@@H]3C)C[C@@H]2C)CC[C@H]([C@]2(C)CC[C@]3(C[C@H](O)[C@@H](C)[C@@H]([C@@H](C)[C@@H](OC)[C@H](C)C(=O)O)O3)O2)O1,41.3
16,C=C1CC[C@@H]2C(CC2(C)C)C(=O)CC[C@H]1O (some centres unmarked),2.6

row,Compound,Mammalian (3T3) cell % growth at 10 uM [%]
1,COc1ccc(-c2cc(=O)c3c(O)cc(O)cc3o2)cc1,77.4
2,COc1ccc2cc1Oc1ccc(cc1)C[C@H]1c3cc(c(OC)cc3CCN1C)Oc1c(OC)c(OC)cc3c1[C@H](C2)N(C)CC3,14.6
3,Oc1cc2c(cc1O)C1c3ccc(O)c(O)c3OCC1(O)C2 (centres unmarked),100
4,O=C(Nc1ccc([N+](=O)[O-])cc1Cl)c1cc(Cl)ccc1O,10.5
5,C=CC(C1=CC(=O)C=CC1=O)c1ccccc1 (centres unmarked),97.5
6,CC(C)CCC[C@@H](C)[C@H]1CC[C@H]2[C@@H]3C(=O)C=C4C[C@@H](O)CC[C@]4(C)[C@H]3CC[C@]12C,68.5
7,O=c1[nH]c2ccccc2n1C1CCN(CCCC(c2ccc(F)cc2)c2ccc(F)cc2)CC1,8.1
8,CC(=O)OC1CC2C(C)(C)C(=O)C=CC2(C)C2CCC3(C)C(=CC(=O)OC3c3ccoc3)C12C (centres unmarked),56.1
9,NCCc1ccc(O)c(O)c1,2.4
10,Cl.OC(c1cc(C(F)(F)F)nc2c(C(F)(F)F)cccc12)C1CCCCN1 (centres unmarked),94.7
11,CC(=O)Oc1cc2c(c(C)c1OC(C)=O)CC=C1C2(C)CCC2(C)C3CC(C)(C(=O)O)CCC3(C)CCC12C (centres unmarked),0.6
12,CC(C)C[C@H]1C(=O)N2CCC[C@H]2[C@]2(O)O[C@](NC(=O)[C@@H]3C=C4c5cccc6[nH]c(Br)c(c56)C[C@H]4N(C)C3)(C(C)C)C(=O)N12.CS(=O)(=O)O,92.1
13,COc1ccc2c(c1)OCC(Cc1ccc(OC)c(OC)c1)C2=O (centres unmarked),84.5
14,CN1CCCC1CCOC(C)(c1ccccc1)c1ccc(Cl)cc1 (centres unmarked),93.2
15,N[C@H](C(=O)O)[C@@H]1CC(Cl)=NO1,48.2
16,COc1ccc2[nH]cc(CCN)c2c1.Cl,24.2
